This excerpt belongs to a sample that is enriched for hits.
DT40 TDP1 no CPT – qHTS for Inhibitors of human tyrosyl-DNA phosphodiesterase 1 (TDP1): qHTS in cells in absence of CPT. DT40 Tdp1-/- hTDP1 cells, no CPT, ATP luminescence, 48 h. Potency, µM (series often up to 46.2 µM), for the others: top-dose activity change, negative = growth inhibition, actives largely listed as inhibitors. 15% of 420,000 active. AID 686978, 2013; also: potency is read from the fitted curve at half-maximal effect; nearly all actives have a fitted effect of over 55% in size
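No-CPT arm: Tdp1-/-;hTDP1 DT40 cells (400/well) plus compounds, incubated ≥48 hr at 37 °C. Readout CellTiter-Glo luminescence.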
HT1080NT lethal – qHTS for induction of synthetic lethality in tumor cells producing 2HG: qHTS for the HT-1080-NT fibrosarcoma cell line. HT-1080-NT fibrosarcoma viability, CellTiter-Glo ATP luminescence, 48 h. Potency, µM (doses to about 46.1 µM), for the others: at the highest dose activity, negative = less viability, actives largely listed as cytotoxic. 1.6% of 360,000 active. AID 686970, 2013;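 also: NT is the 2HG producing partner of a matched IDH1 knockdown line; potency is read from the fitted curve at half-maximal effect; 0% = DMSO-treated cells and -100% = media-only wells without cells; nearly all actives have a fitted effect of over 55% in size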
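Fibrosarcoma NT cells, 750 per well in 5% FBS RPMI, were exposed to compound for 48 hours. Viability: CellTiter-Glo luminescence.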
HT1080 IDH1KD tx – qHTS for induction of synthetic lethality in tumor cells producing 2HG: qHTS for the HT-1080-IDH1KD cell line. HT-1080 IDH1 knockdown viability, ATP luminescence, 48 h. Potency, µM (top dose mostly 46.1 µM), inactives show at the top dose activity, negative = toxicity, usual class: cytotoxic. 2% of 360,000 active;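 also: potency is read from the fitted curve at half-maximal effect; 0% = DMSO wells and -100% = cell-free medium wells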
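HT-1080-IDH1KD cells (IDH1 knocked down), 750/well in RPMI with 5% FBS, treated with compound 48 h at 37 degrees C. Viability by CellTiter-Glo luminescence, normalised to DMSO and no-cell wells; concentration-response curves classed.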
IL-1B inflam inh – qHTS for Inhibitors of Inflammasome Signaling: IL-1-beta AlphaLISA Primary Screen. THP-1 LPS/ATP IL-1B secretion, AlphaLISA, 16 h; hits give low values. 4.7% of 360,000 active. activity change, % at 57.5 µM. AID 743279, 2014; in the data active = activity change below about -50%; inconclusive = mostly about -30% to -49%
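THP-1 cells pretreated 1 hr with compounds (up to 57.5 uM final), then stimulated with LPS (250 ng/mL final) plus ATP (1.25 mM final); secreted IL-1B measured by AlphaLISA after 16 hr, decreased signal indicating inhibition.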
ALOX12 inh – Primary qHTS assay for inhibitors of human arachidonate 12S-lipoxygenase (ALOX12): Round 2; purified 12hLO, xylenol orange hydroperoxide absorbance; Potency, µM (series often up to 108 µM), for the others: at the top dose activity change, negative = inhibition, most hits filed as inhibitors; Polyunsaturated fatty acid lipoxygenase ALOX12 (Homo sapiens), P18054; AID 1671190, 2021; 1.1% of 580,000 active; also: potency is read from the fitted curve at half-maximal effect
Target sequence (P18054 whole entry, looked up): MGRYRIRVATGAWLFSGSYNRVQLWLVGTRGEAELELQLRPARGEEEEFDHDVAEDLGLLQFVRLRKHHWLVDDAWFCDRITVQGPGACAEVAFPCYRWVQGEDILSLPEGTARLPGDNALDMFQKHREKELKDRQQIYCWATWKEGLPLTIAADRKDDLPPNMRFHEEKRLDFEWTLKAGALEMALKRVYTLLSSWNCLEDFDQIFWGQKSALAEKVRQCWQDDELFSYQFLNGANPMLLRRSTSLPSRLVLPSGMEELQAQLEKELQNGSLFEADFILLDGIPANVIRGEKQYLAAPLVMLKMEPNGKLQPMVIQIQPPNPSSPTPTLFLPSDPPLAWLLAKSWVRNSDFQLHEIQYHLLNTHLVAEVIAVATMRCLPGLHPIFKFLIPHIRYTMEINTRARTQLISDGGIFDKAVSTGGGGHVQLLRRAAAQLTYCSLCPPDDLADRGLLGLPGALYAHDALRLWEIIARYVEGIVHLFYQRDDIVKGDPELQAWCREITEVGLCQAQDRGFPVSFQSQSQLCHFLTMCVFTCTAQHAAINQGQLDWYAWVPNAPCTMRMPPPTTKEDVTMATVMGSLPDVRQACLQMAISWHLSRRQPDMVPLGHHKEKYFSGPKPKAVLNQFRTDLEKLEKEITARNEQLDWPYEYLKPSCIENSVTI
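Purified human 12hLO (150 nM final) in 25 mM Hepes, 0.01% Triton X-100, pH 7.0 was preincubated 15 min at room temperature with compound. Then 40 uM arachidonic acid was added, 30 min. Hydroperoxide was read by Fe-XO absorbance ratio 573/405 nm.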
DT40 TDP1 CPT – qHTS for Inhibitors of human tyrosyl-DNA phosphodiesterase 1 (TDP1): qHTS in cells in presence of CPT; chicken DT40 Tdp1-/-;hTDP1 cells + 20 nM CPT, ATP luminescence, 48 h; Potency, µM (titrated, usually from 46.2 µM), for inactives: at the top dose activity change, negative = growth inhibition, actives largely listed as inhibitors; 12% of 420,000 active; also: potency is read from the fitted curve at half-maximal effect; nearly all actives have a fitted effect of over 55% in size
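Chicken DT40 Tdp1-/- cells stably complemented with human TDP1 were seeded at 400 cells/well in medium containing 20 nM camptothecin, exposed to pin-transferred compounds, and grown at 37 °C for at least 48 hr. Viability was read as ATP luminescence.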
Active calls of the source: *; ? = inconclusive; · = no result shown; [ ] = another dose, or the depositor's remark. Unless noted, calls follow the shape of the dose curve; as a rule, active = well fitted curve in the direction sought with a large enough effect; inconclusive = small, poorly fitted or top-dose-only effect, or another doubt; inactive = no such curve, though single readings can be large; an effect the other way counts as inactive or inconclusive. Unless noted, % is scaled to controls: 0 for no effect and ±100 for the full control effect.

SMILES | DT40 TDP1 no CPT | HT1080NT lethal | HT1080 IDH1KD tx | IL-1B inflam inh | ALOX12 inh | DT40 TDP1 CPT
O=c1ncn(Cc2ccccc2)c2ccc(NCCOc3ccccc3)nc12 | · | · | · | · | 21%[176 µM] | ·
O=C(Nc1ccccc1Cl)N1CCCC2(C1)Nc1cccnc1NC2=NC1CCCC1 (stereo not drawn) | · | · | · | · | 61% | ·
O=C(O)CC(C(=O)O)C(=Cc1ccccc1)c1ccccc1 (stereo not drawn) | 3% | 0% | 5% | -8 | -29% | -2%
CC(C)(C)C(=O)N1CCN(c2nc3ccc(Cl)cc3s2)CC1 | 23µM* | -5% | -16% | ? | · | ?
COc1c2ccoc2c(OC(C)=O)c2oc(C)cc(=O)c12 | ? | -7% | -10% | -51* | 0% | -22%
CC(C)C[C@H]1COc2c(Cl)cccc2S(=O)(=O)N1Cc1cccc(Cl)c1 | · | · | · | · | 0% | ·
Cc1ccc2c(c1)c1c3n2CCN(C(=O)c2cccc(C(F)(F)F)c2)C3CCC1 (stereo not drawn) | 23µM* | · | · | · | -4% | ?
COc1ccc2nc(N=Nc3ccc(O)c4ccccc34)sc2c1 | 1.3µM* | 7.3µM* | 5.8µM* | 0 | -14% | 1.3µM*
CCOC(=O)c1cnc2ccc(OCC)cc2c1NCCN1CCOCC1 | 21µM* | 9% | 9% | -25 | 14% | ?
O=c1c(-c2ccc(Cl)cc2)nc2cnc(N3CCNCC3)nc2n1Cc1ccc(F)cc1 | 9.2µM* | · | · | · | ? | 6.5µM*
COC(=O)C1=C(COc2ccc(C=O)cc2OC)NC(=O)NC1c1cc(C)ccc1C (stereo not drawn) | 15µM* | 5% | 11% | 20 | -7% | ?
COc1cc(NC(=O)CC2C(=O)N(c3ccccc3)C(=O)N2Cc2ccc(F)cc2)cc(OC)c1 (stereo not drawn) | 15µM* | · | · | · | -19% | 13µM*
O=C(/C=C/c1ccc(F)cc1)NC(=S)Nc1ccccc1 | 21µM* | ? | -17% | ? | ? | ?
CN1CCCC1=NCCCn1cnc2c1c(=O)n(C)c(=O)n2C | · | · | · | · | 37% | ·
O=C(NCCCO)C(O)(c1ccccc1)c1ccccc1 | · | · | · | · | -5% | ·
Cn1ccc2c(-c3cccc(C=O)c3)cc3c(c21)C1CCC3C1 (stereo not drawn) | ? | ? | ? | -8 | -14% | 23µM*
COC(=O)[C@@H](NC(=O)Nc1cccc(C)c1C)C(C)C | · | · | · | · | 9% | ·
C#CCN(C[C@@H]1[C@@H](OC(=O)NC2CC2)[C@@H](OC(=O)NC2CC2)Cn2c(=O)n(CCCCCC)c(=O)n21)S(=O)(=O)c1ccc(C)cc1 | 18µM* | -19% | -14% | -1 | ? | ?
COc1ccc(C)cc1NC(=O)CN1CCN(S(=O)(=O)c2ccc(F)cc2)CC1 | ? | 2% | 6% | -9 | 6% | ?
OC(COc1ccc(F)cc1)CN1CCN(c2nccs2)CC1 (stereo not drawn) | · | · | · | · | 4% | ·
O=[N+]([O-])c1cccc(Cl)c1N1CCOCC1 | -26% | 8% | 15% | 11 | 0% | ?
Cc1nc2[nH]c(=S)[nH]c2cc1Br | -2% | 3% | 3%[9.24 µM] | 7 | 13µM* | -1%
COc1ccccc1NC(=O)N(CCN1CCCC1)Cc1cc2cc(C)ccc2[nH]c1=O | ? | -3%[9.24 µM] | ? | 6 | -16% | ?
CC1CCc2nc3ccccc3c(C(=O)Nc3ccccc3F)c2C1 (stereo not drawn) | · | · | · | · | -10% | ·
CC(C)N(Cc1ccccc1)C(=O)CN1C(=O)CSc2ccc(S(=O)(=O)N3CCCC3)cc21 | -82% | · | · | · | -2% | 12µM*
SMILES | DT40 TDP1 no CPT | HT1080NT lethal | HT1080 IDH1KD tx | IL-1B inflam inh | ALOX12 inh | DT40 TDP1 CPT
CN(CCO)c1ncnc2c1sc1nc(N3CCOCC3)c3c(c12)CCC3 | 21µM* | -6% | 16% | -23 | 157% | 13µM*
COC(=O)CC1(C(=O)OC)Oc2ccc(Br)cc2C(=O)N1c1cc(Cl)cc(Cl)c1 (stereo not drawn) | ? | ? | -2% | -29 | 0% | ?
CC(=O)c1ccc(S(=O)(=O)N2CCN(c3nc(-c4cccnc4)nc4ccccc34)CC2)cc1 | ? | 4% | -4% | -13 | 99% | 21µM*
COc1cccc(C(=O)Oc2ccc(/C=N/Nc3ccc(C(=O)O)cc3)cc2OC)c1 | 29µM* | -28% | -11% | -1 | 6% | ?
COc1ccc(-c2csc(NCCc3nc4cc(C(=O)NCCCO)ccc4n3Cc3ccc(C)cc3)n2)cc1 | ? | -15% | -14% | -6 | ? | ?
COc1ccc2nc(NC(=O)c3cc(S(=O)(=O)N4CCOCC4)ccc3C)sc2c1 | 18µM* | -6% | -13% | -21 | 0% | ?
Cc1c(C#N)c(O)n(C)c(=O)c1N=Nc1ccc(S(N)(=O)=O)cc1 | 13µM* | -2% | -1% | -19 | -22% | ?
Cc1ccc(Cn2c(C3CCCN3c3nc(-c4ccc(F)cc4)cs3)nc3cc(C(F)(F)F)ccc32)cc1 (stereo not drawn) | 21µM* | 0% | -6% | 24 | -13% | 18µM*
Cc1ccc(-c2nc(-c3cc4cccc(OCc5cccc(F)c5)c4oc3=O)no2)cc1 | 13µM* | · | · | · | -23% | 15µM*
Cc1ccc(NC(=O)NCc2c(C)nn(C)c2C)cc1C | · | · | · | · | -3% | ·
Cc1sc(=NC(=O)c2ccco2)n(C)c1-c1ccc(Cl)cc1 | 12µM* | -2% | -1% | -16 | 11% | 12µM*
Cc1cccc(-n2ccnc2SCC(=O)N2CCCc3ccccc32)c1C | 21µM* | -11% | -18% | -21 | -16% | 18µM*
Cn1ccc2c(-c3ccc(F)cc3F)cc3c(c21)C1CCC3C1 (stereo not drawn) | ? | -2% | 1% | 40 | -23% | -22%
O=[N+]([O-])c1ccc(NN=Cc2cccc3ccccc23)nc1 | ? | 2% | 24% | -25 | ? | ?
CCOC(=O)c1nnn2c1nc(Nc1cccc(C(F)(F)F)c1)c1ccccc12 | 5.8µM* | 25% | 19% | · | -11% | 10µM*
CCN1C(=S)SC(=O)C1=C1C=C(C)N(Cc2ccco2)C(C)=C1 | 5.2µM* | -25% | -24% | -5 | -18% | 4.6µM*
COc1cc2c(-c3cc(Br)ccc3O)nc3c(c(C)nn3-c3ccccc3)c2cc1OC | -24% | · | · | · | -16% | ?

Compound activity as filed in PubChem.
